Inconclusive results are not listed. The source made the active and inactive calls. Calls come from the whole dose curve; as a rule, active = well fitted curve in the direction sought with a large enough effect; inconclusive = small, poorly fitted or top-dose-only effect, or another doubt; inactive = no such curve, though single readings can be large; an effect the other way counts as inactive or inconclusive.
What was measured:
[1] = qHTS of pediatric cancer cell lines to identify multiple opportunities for drug repurposing: Primary screen for SK-N-SH cells (AID 1347098); note: nearly all actives have a fitted effect of over 65% in size
In short: (§1)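 Cells (500-1,000/well) rested 5 h, then received compounds for 48 h; metabolically active cells were measured by CellTiter-Glo luminescence. Final concentrations spanned up to 46 µM (MIPE, 11-point) or 0.59 nM-46 µM (NPC, 8-point) in primary screens, 11-point in follow-ups.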

[2] = qHTS of pediatric cancer cell lines to identify multiple opportunities for drug repurposing: Primary screen for NB1643 cells (AID 1347099); note: nearly all actives have a fitted effect of over 50% in size
In short: (§2)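 Quantitative HTS format: each compound titrated (MIPE 11 points from 0.78 nM, NPC 8 points from 0.59 nM) onto cells plated 5 hours earlier. After 48 h at 37 degrees C, CellTiter-Glo luminescence was recorded.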

[3] = qHTS of pediatric cancer cell lines to identify multiple opportunities for drug repurposing: Primary screen for LAN-5 cells (AID 1347100)
In short: as §1

[4] = qHTS of pediatric cancer cell lines to identify multiple opportunities for drug repurposing: Primary screen for BT-12 cells (AID 1347101); note: nearly all actives have a fitted effect of over 25% in size
In short: as §1

[5] = qHTS of pediatric cancer cell lines to identify multiple opportunities for drug repurposing: Primary screen for Rh18 cells (AID 1347102); note: nearly all actives have a fitted effect of over 65% in size
In short: as §1

[6] = qHTS of pediatric cancer cell lines to identify multiple opportunities for drug repurposing: Primary screen for OHS-50 cells (AID 1347103); note: nearly all actives have a fitted effect of over 40% in size
In short: as §1

[7] = qHTS of pediatric cancer cell lines to identify multiple opportunities for drug repurposing: Primary screen for MG 63 (6-TG R) cells (AID 1347105); note: nearly all actives have a fitted effect of over 50% in size
In short: as §2

[8] = qHTS of pediatric cancer cell lines to identify multiple opportunities for drug repurposing: Primary screen for control Hh wild type fibroblast cells (AID 1347106); note: nearly all actives have a fitted effect of over 55% in size
In short: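 Cells (500-1,000/well) in growth media were settled 5 h at 37 degrees C, then given compounds for 48 h. Viability was read as CellTiter-Glo luminescence. Primary runs used MIPE at 11 points (0.78 nM-46 µM) and NPC at 8 points (0.59 nM-46 µM); follow-ups used 11 points.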

[9] = qHTS of pediatric cancer cell lines to identify multiple opportunities for drug repurposing: Primary screen for Rh30 cells (AID 1347107); note: nearly all actives have a fitted effect of over 75% in size
In short: as §1

[10] = qHTS of pediatric cancer cell lines to identify multiple opportunities for drug repurposing: Primary screen for Rh41 cells (AID 1347108); note: nearly all actives have a fitted effect of over 70% in size
In short: as §2

[11] = qHTS of pediatric cancer cell lines to identify multiple opportunities for drug repurposing: Primary screen for RD cells (AID 1347104); note: nearly all actives have a fitted effect of over 55% in size
In short: as §2

[12] = qHTS of pediatric cancer cell lines to identify multiple opportunities for drug repurposing: Confirmatory screen for NB1643 cells (AID 1347109); note: nearly all actives have a fitted effect of over 45% in size
In short: as §1

[13] = qHTS of pediatric cancer cell lines to identify multiple opportunities for drug repurposing: Confirmatory screen for A673 cells (AID 1347110);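 note: cells exposed to compound for 48 h before the viability read; nearly all actives have a fitted effect of over 65% in size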
In short: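 A673 cells seeded at 500-1,000 cells/well, rested 5 h, then dosed; primary MIPE 11-point (0.78 nM to 46 µM), NPC (0.59 nM to 46 µM); confirmatory 11-point. CellTiter-Glo luminescence after 48 h.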

[14] = qHTS of pediatric cancer cell lines to identify multiple opportunities for drug repurposing: Confirmatory screen for SK-N-MC cells (AID 1347111);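 note: cells exposed to compound for 48 h before the readout; nearly all actives have a fitted effect of over 70% in size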
In short: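 Seed 500-1,000 cells/well; rest 5 h at 37 degrees C. Pin-transfer compounds, 11-point titration. Incubate 48 h. Add CellTiter-Glo, 15 min RT, read luminescence.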

[15] = qHTS of pediatric cancer cell lines to identify multiple opportunities for drug repurposing: Confirmatory screen for BT-12 cells (AID 1347112); note: nearly all actives have a fitted effect of over 55% in size
In short: as §1

[16] = qHTS of pediatric cancer cell lines to identify multiple opportunities for drug repurposing: Confirmatory screen for LAN-5 cells (AID 1347113); note: nearly all actives have a fitted effect of over 65% in size
In short: as §1

[17] = qHTS of pediatric cancer cell lines to identify multiple opportunities for drug repurposing: Confirmatory screen for NB-EBc1 cells (AID 1347115);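 note: cells exposed to compound for 48 h before the viability read; nearly all actives have a fitted effect of over 45% in size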
In short: as §1

[18] = qHTS of pediatric cancer cell lines to identify multiple opportunities for drug repurposing: Confirmatory screen for SJ-GBM2 cells (AID 1347116); note: nearly all actives have a fitted effect of over 60% in size
In short: (§3)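 Viability measured as metabolically active cells via CellTiter-Glo luminescence following 48 hours of compound exposure, 11-point dilutions in confirmatory testing. 500-1,000 cells/well plated 5 hours before dosing; controls were DMSO and 2.3 µM bortezomib.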

[19] = qHTS of pediatric cancer cell lines to identify multiple opportunities for drug repurposing: Confirmatory screen for BT-37 cells (AID 1347117); note: nearly all actives have a fitted effect of over 55% in size
In short: as §1

[20] = qHTS of pediatric cancer cell lines to identify multiple opportunities for drug repurposing: Confirmatory screen for DAOY cells (AID 1347114); note: nearly all actives have a fitted effect of over 65% in size
In short: as §3
Potency is the fitted concentration of half-maximal effect.

Row | SMILES | Potency [1] | Potency [2] | Potency [3] | Potency [4] | Potency [5] | Potency [6] | Potency [7] | Potency [8] | Potency [9] | Potency [10] | Potency [11] | Potency [12] | Potency [13] | Potency [14] | Potency [15] | Potency [16] | Potency [17] | Potency [18] | Potency [19] | Potency [20]
1 | COc1cc2c(cc1-c1c(C)noc1C)ncc1[nH]c(=O)n([C@H](C)c3ccccn3)c12 | 21.5 µM (active) | 11.8 µM (active) | 5.9 µM (active) | 19.3 µM (active) | 5.9 µM (active) | 0.485 µM (active) | 1.87 µM (active) | 16.6 µM (active) | 23.5 µM (active) | 9.35 µM (active) |  |  |  |  |  |  |  |  |  | 
2 | Nc1ncnc2c1c(-c1cnc3[nH]ccc3c1)nn2C1CCCC1 | 2.15 µM (active) | 5.9 µM (active) | 1.05 µM (active) | 1.37 µM (active) | 0.526 µM (active) | 0.0685 µM (active) | 0.118 µM (active) | 1.32 µM (active) | 2.09 µM (active) | 0.935 µM (active) | 1.87 µM (active) | 8.27 µM (active) | 3.69 µM (active) | 1.65 µM (active) | 3.69 µM (active) | 1.47 µM (active) | 10.4 µM (active) | 2.33 µM (active) | 2.33 µM (active) | 
3 | C[C@@H](Oc1cc(-c2cnn(C3CCNCC3)c2)cnc1N)c1c(Cl)ccc(F)c1Cl | 19.2 µM (active) | 3.72 µM (active) | 1.05 µM (active) | 24.3 µM (active) | 16.6 µM (active) | 2.43 µM (active) | 18.7 µM (active) |  | 18.7 µM (active) | 18.7 µM (active) | 16.6 µM (active) | 5.85 µM (active) | 3.29 µM (active) | 5.85 µM (active) |  | 5.85 µM (active) | 16.5 µM (active) |  | 20.8 µM (active) | 
4 | CC[C@@H]1C(=O)N(C)c2cnc(Nc3ccc(C(=O)NC4CCN(C)CC4)cc3OC)nc2N1C1CCCC1 | 2.41 µM (active) | 1.32 µM (active) | 0.0332 µM (active) | 0.172 µM (active) | 5.9 µM (active) | 0.0544 µM (active) |  | 23.5 µM (active) |  |  | 0.059 µM (active) | 3.29 µM (active) | 0.0369 µM (active) | 0.0465 µM (active) | 16.5 µM (active) | 5.22 µM (active) | 3.29 µM (active) | 1.04 µM (active) | 0.131 µM (active) | 
5 | CC1(C)OC2=C(C(=O)c3ccccc3C2=O)[C@H](NCc2ccccc2)[C@H]1O | 4.82 µM (active) | 4.18 µM (active) | 5.26 µM (active) | 13.7 µM (active) | 7.43 µM (active) | 4.32 µM (active) | 9.35 µM (active) | 23.5 µM (active) | 5.9 µM (active) | 7.43 µM (active) | 10.5 µM (active) | 7.37 µM (active) | 2.93 µM (active) | 5.22 µM (active) | 20.8 µM (active) | 7.37 µM (active) | 9.27 µM (active) | 7.37 µM (active) | 5.22 µM (active) | 8.27 µM (active)
6 | Cc1ccc(C(=O)Nc2ccc(CN3CCN(C)CC3)c(C(F)(F)F)c2)cc1C#Cc1cnc2cccnn12 | 6.07 µM (active) | 23.5 µM (active) | 11.8 µM (active) | 6.85 µM (active) | 2.09 µM (active) | 1.09 µM (active) |  |  | 14.8 µM (active) | 9.35 µM (active) | 3.32 µM (active) |  | 4.65 µM (active) | 0.0033 µM (active) | 8.27 µM (active) |  |  |  |  | 8.27 µM (active)
7 | C=C1C(=CC=C2CCC[C@]3(C)[C@@H]([C@H](C)C=C[C@H](C)C(C)C)CC[C@@H]23)C[C@@H](O)C[C@@H]1O | 1.92 µM (active) | 0.935 µM (active) | 0.469 µM (active) | 2.17 µM (active) | 0.743 µM (active) | 0.685 µM (active) | 5.9 µM (active) |  | 3.72 µM (active) | 0.935 µM (active) | 1.66 µM (active) |  |  |  |  |  | 4.14 µM (active) |  |  | 20.8 µM (active)
8 | COc1cc(=C2C=c3ccccc3=N2)[nH]c1=Cc1[nH]c(C)cc1C | 19.2 µM (active) | 14.8 µM (active) | 5.9 µM (active) | 6.85 µM (active) | 10.5 µM (active) | 7.69 µM (active) | 11.8 µM (active) |  |  | 5.9 µM (active) | 2.96 µM (active) | 14.7 µM (active) | 2.19 µM (active) | 11.7 µM (active) | 26.1 µM (active) | 10.4 µM (active) |  | 43.7 µM (active) | 7.37 µM (active) | 
9 | Cc1ccc(CN2CCNCC2)cc1NC(=O)CNc1ccc(F)c(F)c1 | 19.2 µM (active) | inactive | inactive | inactive |  |  |  |  |  |  |  |  |  |  |  |  |  |  |  | 

Reference: PubChem BioAssay (NCATS)
